Common to all, as to experiment: DAPPL (digital affinity profiling via proximity ligation, sequencing); 10 mM Tris-HCl pH 7.5, 50 mM NaCl, 1 mM DTT, 4% glycerol, room temperature, 30 min; GST-TFs on glutathione beads, 16-mer random dsDNA library, 0.1% formaldehyde crosslink after washing; high values mean tight binding
Settings in all cases: protein: recombinant; tags: N-terminal GST; dsDNA, one strand shown

One assay deals with T1, ELK1 (Homo sapiens, UniProt P19419 1-428).
T1 sequence: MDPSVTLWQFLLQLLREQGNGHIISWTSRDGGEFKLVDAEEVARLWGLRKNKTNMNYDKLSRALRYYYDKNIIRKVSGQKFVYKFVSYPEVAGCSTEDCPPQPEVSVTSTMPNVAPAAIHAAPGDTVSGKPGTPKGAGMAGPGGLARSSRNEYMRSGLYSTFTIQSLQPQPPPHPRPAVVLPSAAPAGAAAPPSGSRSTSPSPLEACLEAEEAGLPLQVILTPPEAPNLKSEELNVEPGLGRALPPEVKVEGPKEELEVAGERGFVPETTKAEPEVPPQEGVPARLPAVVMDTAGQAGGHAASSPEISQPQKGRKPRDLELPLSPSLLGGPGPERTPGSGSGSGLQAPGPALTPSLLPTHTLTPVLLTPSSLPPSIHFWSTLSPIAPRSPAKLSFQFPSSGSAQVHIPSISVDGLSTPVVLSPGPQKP
The method in brief:
(§1)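 Pools were built from human transcription factors expressed in yeast as GST fusions, captured on glutathione beads and DNA-barcoded, along with a tag-only sample. Incubation with 200 nmole of a 16-mer random double-stranded DNA library lasted 30 min at room temperature in Tris/NaCl/DTT/glycerol buffer, and was followed by washing, 0.1% formaldehyde crosslinking, proximity ligation, PCR amplification and Illumina NextSeq500 sequencing. Binding signal is the quotient of each hexamer's read frequency for a factor and its frequency for the tag-only sample.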

The target of a further assay is T2, GABPA (Homo sapiens, UniProt Q06546 1-454).
T2 sequence: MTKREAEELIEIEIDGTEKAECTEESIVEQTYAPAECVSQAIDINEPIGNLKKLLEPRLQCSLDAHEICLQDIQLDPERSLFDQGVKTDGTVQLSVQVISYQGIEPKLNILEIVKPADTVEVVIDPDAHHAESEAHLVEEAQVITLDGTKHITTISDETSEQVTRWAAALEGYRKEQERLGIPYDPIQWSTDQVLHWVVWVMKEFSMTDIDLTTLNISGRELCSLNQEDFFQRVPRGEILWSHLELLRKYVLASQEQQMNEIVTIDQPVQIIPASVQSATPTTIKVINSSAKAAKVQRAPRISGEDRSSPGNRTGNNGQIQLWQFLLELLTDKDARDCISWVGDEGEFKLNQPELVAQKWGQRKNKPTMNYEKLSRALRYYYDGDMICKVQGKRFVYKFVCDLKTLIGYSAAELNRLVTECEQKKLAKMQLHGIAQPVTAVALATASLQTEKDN
In outline:
as §1

The target in a further assay is T3, ERG (Homo sapiens, UniProt P11308 1-479).
T3 sequence: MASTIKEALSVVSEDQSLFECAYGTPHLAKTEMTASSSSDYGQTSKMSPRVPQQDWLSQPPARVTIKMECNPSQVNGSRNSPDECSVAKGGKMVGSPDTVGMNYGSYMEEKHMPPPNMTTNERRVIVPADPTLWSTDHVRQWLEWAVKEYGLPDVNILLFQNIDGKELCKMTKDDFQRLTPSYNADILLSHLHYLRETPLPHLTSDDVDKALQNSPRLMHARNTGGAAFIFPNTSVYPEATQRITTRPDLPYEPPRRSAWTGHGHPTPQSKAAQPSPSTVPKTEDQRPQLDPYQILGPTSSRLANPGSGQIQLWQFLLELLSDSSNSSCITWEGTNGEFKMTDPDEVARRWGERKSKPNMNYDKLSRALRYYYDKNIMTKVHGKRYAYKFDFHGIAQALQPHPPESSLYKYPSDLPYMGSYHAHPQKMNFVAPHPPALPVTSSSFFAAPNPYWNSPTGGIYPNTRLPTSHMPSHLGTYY
In outline: as §1

In the next assay the target is ELF1 (Homo sapiens, UniProt P32519 1-619). In outline: as §1
The target in the next assay is T4, EHF (Homo sapiens, UniProt Q9NZC4 1-300).
T4 sequence: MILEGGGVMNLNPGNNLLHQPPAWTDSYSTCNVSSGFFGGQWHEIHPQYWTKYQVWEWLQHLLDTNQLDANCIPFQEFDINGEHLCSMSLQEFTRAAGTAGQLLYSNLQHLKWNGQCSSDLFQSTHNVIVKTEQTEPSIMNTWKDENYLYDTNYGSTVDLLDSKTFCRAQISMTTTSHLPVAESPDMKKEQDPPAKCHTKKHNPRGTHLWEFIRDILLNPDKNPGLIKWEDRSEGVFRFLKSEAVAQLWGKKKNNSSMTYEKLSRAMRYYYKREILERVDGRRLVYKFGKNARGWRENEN
The method in brief:
as §1

For a further assay, the target named is SPI1 (Homo sapiens, UniProt P17947 1-270). The method in brief: as §1
For another assay, the target named is SPIB (Homo sapiens, UniProt Q01892 1-262). The method in brief: as §1
The next assay concerns the target T5, FEV (Homo sapiens, UniProt Q99581 1-238).
T5 sequence: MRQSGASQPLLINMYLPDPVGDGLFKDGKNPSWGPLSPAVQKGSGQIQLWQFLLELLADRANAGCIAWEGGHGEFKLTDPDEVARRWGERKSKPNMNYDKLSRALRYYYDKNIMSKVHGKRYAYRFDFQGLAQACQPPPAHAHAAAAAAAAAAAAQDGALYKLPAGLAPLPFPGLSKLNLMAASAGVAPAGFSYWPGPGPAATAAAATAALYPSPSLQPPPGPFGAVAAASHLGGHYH
The method in brief:
as §1

The next assay concerns the target ETV5 (Homo sapiens, UniProt P41161 1-510). The method in brief: as §1
In the next assay the target is T6, ELK4 (Homo sapiens, UniProt P28324-2 1-405).
T6 sequence: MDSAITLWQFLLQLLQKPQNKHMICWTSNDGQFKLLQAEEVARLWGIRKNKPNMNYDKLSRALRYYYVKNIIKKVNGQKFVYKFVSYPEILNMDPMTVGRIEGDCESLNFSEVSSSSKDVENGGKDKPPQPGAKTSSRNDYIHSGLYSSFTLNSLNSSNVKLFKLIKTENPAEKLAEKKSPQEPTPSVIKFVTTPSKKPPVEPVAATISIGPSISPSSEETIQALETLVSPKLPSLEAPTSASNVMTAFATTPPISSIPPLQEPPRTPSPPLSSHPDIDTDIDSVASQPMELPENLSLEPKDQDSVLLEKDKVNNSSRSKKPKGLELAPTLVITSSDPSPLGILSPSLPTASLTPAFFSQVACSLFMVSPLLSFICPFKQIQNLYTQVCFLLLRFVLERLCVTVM
The method in brief:
as §1

The target of another assay is ETV1 (Homo sapiens, UniProt P50549 1-477). The method in brief:
as §1

The target of a further assay is T7, ERF (Homo sapiens, UniProt P50548 1-548).
T7 sequence: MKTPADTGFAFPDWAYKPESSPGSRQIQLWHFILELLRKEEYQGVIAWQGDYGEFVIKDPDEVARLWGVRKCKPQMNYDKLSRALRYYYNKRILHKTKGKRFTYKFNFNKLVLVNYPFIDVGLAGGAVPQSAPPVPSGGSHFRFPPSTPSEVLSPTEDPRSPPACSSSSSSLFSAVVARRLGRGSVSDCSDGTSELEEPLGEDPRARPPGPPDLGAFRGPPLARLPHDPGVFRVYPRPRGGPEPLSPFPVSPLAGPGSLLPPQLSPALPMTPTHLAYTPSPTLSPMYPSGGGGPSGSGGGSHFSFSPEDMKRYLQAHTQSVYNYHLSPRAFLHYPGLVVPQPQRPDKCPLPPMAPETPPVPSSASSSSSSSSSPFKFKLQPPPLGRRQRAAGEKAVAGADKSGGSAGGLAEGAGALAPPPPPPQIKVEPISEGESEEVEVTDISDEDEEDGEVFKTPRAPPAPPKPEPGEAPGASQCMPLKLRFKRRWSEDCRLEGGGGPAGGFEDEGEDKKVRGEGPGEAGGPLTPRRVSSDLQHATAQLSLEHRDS
The method in brief:
as §1

The target in a further assay is T8, ETV3L (Homo sapiens, UniProt Q6ZN32 1-361).
T8 sequence: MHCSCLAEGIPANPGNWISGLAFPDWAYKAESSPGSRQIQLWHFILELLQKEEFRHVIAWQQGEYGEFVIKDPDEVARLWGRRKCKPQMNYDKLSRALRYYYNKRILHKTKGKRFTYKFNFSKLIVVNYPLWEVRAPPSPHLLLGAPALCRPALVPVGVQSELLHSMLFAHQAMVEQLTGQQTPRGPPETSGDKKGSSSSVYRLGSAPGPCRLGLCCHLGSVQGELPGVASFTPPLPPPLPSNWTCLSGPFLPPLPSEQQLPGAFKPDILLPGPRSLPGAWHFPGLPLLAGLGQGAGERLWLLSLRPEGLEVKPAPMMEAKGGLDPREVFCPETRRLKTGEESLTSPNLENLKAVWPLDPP
The method in brief:
as §1

Another assay has as its target T9, ETS2 (Homo sapiens, UniProt P15036 1-469).
T9 sequence: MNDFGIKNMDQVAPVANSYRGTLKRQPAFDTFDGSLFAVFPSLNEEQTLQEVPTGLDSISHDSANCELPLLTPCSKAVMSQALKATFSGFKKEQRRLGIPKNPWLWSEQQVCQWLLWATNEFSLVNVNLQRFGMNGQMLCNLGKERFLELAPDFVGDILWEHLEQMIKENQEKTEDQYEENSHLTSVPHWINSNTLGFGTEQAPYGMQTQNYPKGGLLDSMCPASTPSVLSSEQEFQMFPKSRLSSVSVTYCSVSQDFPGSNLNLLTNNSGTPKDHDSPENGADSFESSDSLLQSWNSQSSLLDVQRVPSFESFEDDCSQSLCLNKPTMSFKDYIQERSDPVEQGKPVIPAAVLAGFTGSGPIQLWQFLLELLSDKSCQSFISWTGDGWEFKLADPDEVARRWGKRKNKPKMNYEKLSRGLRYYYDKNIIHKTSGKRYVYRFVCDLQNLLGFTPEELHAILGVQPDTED
The method in brief:
as §1

In the next assay the target is T10, SPDEF (Homo sapiens, UniProt O95238 1-335).
T10 sequence: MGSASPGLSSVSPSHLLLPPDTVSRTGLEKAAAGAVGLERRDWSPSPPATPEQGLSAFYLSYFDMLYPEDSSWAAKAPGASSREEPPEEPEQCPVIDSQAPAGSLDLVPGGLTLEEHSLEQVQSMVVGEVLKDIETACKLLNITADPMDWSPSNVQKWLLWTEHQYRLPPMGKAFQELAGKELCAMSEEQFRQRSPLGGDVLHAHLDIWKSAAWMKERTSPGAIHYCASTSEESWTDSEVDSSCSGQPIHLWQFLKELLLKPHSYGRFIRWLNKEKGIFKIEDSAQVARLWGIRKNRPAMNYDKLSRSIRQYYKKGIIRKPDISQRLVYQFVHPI
The method in brief:
as §1

The target in a further assay is T11, ETV7 (Homo sapiens, UniProt Q9Y603 1-341).
T11 sequence: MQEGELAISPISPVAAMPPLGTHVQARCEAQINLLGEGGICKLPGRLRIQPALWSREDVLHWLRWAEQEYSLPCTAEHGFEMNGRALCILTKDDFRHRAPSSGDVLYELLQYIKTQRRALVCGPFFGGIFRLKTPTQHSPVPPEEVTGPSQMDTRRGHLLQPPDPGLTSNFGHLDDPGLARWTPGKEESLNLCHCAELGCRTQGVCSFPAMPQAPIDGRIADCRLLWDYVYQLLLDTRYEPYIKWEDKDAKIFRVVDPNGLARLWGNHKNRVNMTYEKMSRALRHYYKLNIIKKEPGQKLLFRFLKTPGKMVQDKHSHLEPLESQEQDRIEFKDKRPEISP
In outline:
as §1

In a further assay the target is T12, ETV3 (Homo sapiens, UniProt P41162-2 1-143).
T12 sequence: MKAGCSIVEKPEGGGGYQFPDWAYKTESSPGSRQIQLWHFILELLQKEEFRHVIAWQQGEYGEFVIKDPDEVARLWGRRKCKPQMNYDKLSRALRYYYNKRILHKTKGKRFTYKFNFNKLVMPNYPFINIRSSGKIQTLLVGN
The method in brief: as §1

Another assay concerns the target ETV6 (Homo sapiens, UniProt P41212 1-452). The method in brief: as §1

Chain of ETV5 (P41161 whole entry): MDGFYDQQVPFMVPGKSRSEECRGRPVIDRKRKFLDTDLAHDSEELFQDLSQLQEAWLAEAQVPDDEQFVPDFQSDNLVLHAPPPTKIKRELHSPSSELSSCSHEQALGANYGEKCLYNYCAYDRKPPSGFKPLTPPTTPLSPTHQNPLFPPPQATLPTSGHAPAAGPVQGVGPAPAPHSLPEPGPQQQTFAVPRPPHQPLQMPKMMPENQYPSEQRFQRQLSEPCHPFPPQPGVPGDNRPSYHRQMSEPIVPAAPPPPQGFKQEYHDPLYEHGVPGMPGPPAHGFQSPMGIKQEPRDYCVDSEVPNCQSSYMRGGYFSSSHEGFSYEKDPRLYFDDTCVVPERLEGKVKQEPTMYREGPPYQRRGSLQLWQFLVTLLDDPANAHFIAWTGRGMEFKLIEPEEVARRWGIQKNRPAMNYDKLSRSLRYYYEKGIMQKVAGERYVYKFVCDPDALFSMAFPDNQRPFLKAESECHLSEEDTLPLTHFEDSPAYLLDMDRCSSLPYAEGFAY
Chain of SPIB (Q01892 whole entry): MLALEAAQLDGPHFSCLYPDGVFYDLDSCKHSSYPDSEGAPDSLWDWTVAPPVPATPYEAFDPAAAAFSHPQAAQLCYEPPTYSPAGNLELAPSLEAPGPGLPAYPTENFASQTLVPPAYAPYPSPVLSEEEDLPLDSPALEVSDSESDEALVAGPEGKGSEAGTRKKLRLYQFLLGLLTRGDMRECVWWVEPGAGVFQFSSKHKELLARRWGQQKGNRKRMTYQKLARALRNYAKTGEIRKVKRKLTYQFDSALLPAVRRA
Chain of ETV6 (P41212 whole entry): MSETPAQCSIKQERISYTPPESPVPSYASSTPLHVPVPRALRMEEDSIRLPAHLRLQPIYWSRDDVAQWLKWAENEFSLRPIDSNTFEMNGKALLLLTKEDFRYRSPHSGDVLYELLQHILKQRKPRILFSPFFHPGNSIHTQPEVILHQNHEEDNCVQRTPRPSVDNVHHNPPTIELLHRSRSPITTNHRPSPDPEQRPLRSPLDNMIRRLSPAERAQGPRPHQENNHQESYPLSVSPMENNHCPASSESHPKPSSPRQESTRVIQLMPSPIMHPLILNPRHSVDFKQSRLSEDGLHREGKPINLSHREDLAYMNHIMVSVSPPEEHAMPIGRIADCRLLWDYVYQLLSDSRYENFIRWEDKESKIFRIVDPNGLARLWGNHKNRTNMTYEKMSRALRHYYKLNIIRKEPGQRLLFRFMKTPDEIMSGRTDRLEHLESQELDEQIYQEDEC
Chain of ETV1 (P50549 whole entry): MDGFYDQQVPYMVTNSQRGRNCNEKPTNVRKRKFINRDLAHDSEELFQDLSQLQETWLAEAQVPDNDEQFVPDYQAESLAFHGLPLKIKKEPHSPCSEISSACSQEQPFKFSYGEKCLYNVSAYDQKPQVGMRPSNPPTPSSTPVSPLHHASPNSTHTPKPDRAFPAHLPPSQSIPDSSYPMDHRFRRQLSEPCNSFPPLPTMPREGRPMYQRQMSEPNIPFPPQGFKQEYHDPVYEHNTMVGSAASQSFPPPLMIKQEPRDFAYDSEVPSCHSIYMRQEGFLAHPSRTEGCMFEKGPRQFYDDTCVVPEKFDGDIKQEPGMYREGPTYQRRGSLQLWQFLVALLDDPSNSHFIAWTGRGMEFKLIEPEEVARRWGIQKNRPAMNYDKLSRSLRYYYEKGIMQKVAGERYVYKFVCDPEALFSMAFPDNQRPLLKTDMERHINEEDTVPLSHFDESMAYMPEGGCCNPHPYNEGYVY
Chain of ELF1 (P32519 whole entry): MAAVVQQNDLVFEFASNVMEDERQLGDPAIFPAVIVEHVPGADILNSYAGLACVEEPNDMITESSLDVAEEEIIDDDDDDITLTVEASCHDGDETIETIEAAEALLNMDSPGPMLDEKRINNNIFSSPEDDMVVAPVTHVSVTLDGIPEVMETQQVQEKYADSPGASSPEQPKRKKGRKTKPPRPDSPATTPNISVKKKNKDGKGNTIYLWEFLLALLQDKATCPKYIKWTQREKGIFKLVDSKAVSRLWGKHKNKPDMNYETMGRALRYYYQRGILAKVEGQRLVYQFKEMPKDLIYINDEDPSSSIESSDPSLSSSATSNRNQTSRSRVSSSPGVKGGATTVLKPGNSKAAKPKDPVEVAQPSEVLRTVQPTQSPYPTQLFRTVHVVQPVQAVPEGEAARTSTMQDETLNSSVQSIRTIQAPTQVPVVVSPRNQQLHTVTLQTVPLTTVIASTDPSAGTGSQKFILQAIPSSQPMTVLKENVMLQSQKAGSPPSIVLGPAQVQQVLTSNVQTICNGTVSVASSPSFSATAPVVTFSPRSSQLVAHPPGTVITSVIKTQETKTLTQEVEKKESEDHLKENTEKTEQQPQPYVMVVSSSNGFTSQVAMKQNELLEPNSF

With TGTAAG, the binding signal in the assay with ELK1 is 1.06 fold enrichment (6-mer frequency, TF over GST control); with GABPA it was 1.03 fold enrichment (6-mer frequency, TF over GST control); in the assay with ERG, 1.07 fold enrichment (6-mer frequency, TF over GST control); in the assay with ELF1, 1.11 fold enrichment (6-mer frequency, TF over GST control); with EHF, 1.16 fold enrichment (6-mer frequency, TF over GST control); with SPI1, 1.12 fold enrichment (6-mer frequency, TF over GST control). For the same sequence, the binding signal was 1.06 fold enrichment (6-mer frequency, TF over GST control) with SPIB; 1.06 fold enrichment (6-mer frequency, TF over GST control) with FEV; 1.08 fold enrichment (6-mer frequency, TF over GST control) with ETV5; 1.06 fold enrichment (6-mer frequency, TF over GST control) with ELK4; 1.06 fold enrichment (6-mer frequency, TF over GST control) with ETV1; 1.11 fold enrichment (6-mer frequency, TF over GST control) in the assay with ERF. Also, the binding signal with ETV3L is 1.03 fold enrichment (6-mer frequency, TF over GST control); with ETS2 it was 1.04 fold enrichment (6-mer frequency, TF over GST control); with SPDEF it was 1.13 fold enrichment (6-mer frequency, TF over GST control); with ETV7 it was 1.04 fold enrichment (6-mer frequency, TF over GST control); in the assay with ETV3, 1.17 fold enrichment (6-mer frequency, TF over GST control); with ETV6, 1.14 fold enrichment (6-mer frequency, TF over GST control).
As to GACTTA, the binding signal was 1.03 fold enrichment (6-mer frequency, TF over GST control) with GABPA; 1.04 fold enrichment (6-mer frequency, TF over GST control) with EHF; 1.01 fold enrichment (6-mer frequency, TF over GST control) in the assay with ETV5; 1 fold enrichment (6-mer frequency, TF over GST control) with ELK4; 1.02 fold enrichment (6-mer frequency, TF over GST control) with ETV3.

Values taken from paper PMC7862700, “An all-to-all approach to the identification of sequence-specific readers for epigenetic DNA modifications on cytosine”.
